From PubChem
An excerpt weighted towards active compounds, which were near 5.1% of everything screened.
ROMK mod: modulators of human ROMK potassium channel. P48048. Tet-inducible ROMK, thallium flux fluorescence; actives lie on both sides. B-score at 10 µM. 2% of 130,000 active;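 active means signal ratio slope over the read window, or its plate-corrected B-score, at least 3 SD from the plate mean, either direction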;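 further: B-score of the F/F0 ratio slope over 7 to 12 s after thallium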
KCC2 mod: modulates chloride dependent transport by human KCC2; Q9H2X9; KCC2 cells, thallium flux FluoZin-2 fluorescence; B-score of Tl+ flux slope (higher = more flux/activation; lower = inhibition) at 10 µM; 2.2% of 190,000 active;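 active means thallium flux slope and its plate-corrected score both differing from the plate sample mean at a set confidence after two filtering rounds, in either direction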;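 further: slope of fluorescence scaled to starting intensity during 10 to 20 s after thallium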
Target sequence (Q9H2X9 whole entry, looked up): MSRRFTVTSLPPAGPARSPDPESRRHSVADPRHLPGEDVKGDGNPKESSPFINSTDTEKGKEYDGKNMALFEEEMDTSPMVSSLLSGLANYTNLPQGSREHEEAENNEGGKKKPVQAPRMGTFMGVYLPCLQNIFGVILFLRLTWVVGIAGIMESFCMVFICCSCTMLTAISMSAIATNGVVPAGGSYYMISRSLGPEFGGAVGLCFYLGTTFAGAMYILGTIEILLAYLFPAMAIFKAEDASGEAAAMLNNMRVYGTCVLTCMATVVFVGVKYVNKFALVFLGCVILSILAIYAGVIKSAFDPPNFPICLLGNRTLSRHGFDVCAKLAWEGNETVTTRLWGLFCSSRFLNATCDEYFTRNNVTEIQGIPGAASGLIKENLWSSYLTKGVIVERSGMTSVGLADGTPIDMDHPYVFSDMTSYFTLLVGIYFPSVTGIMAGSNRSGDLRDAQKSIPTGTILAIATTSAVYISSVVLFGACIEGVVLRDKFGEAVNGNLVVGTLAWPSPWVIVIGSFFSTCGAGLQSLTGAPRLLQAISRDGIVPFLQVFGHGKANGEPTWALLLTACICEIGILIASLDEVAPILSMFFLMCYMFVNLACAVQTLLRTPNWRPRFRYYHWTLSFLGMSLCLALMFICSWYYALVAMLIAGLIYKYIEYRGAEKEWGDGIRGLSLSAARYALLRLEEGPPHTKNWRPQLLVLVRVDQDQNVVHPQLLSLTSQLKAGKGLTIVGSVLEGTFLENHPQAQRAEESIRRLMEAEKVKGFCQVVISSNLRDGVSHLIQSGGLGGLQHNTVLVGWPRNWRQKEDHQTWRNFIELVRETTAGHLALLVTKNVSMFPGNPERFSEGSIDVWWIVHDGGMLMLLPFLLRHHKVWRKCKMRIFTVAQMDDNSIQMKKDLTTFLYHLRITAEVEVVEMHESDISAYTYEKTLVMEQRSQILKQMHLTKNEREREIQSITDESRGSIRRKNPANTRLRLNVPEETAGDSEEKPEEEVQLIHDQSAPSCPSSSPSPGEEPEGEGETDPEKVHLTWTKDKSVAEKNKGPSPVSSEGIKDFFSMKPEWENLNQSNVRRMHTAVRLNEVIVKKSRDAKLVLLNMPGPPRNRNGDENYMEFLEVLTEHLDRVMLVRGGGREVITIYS
S1P4 antag: human S1P4 receptor antagonism; O95977; S1P4-expressing cells, antagonist mode, reporter read-out; inhibition, % at 4.98 µM; 0.26% of 220,000 active; AID 1510; in the data active means inhibition above about 29%
RAM inhibit: inhibitors of the yeast RAM network. inhibition, % at 50 µM. S. cerevisiae dse1pr::URA3 reporter, 5-FOA growth OD615, 2 d; analog-sensitive cbk1-as2 kinase mutant strain. 1.8% of 190,000 active;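 active means inhibition above a set limit, 3 SD over mean compound inhibition, cut at about 8.4% in these data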;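 further: inhibition rescues growth on 5-FOA so higher OD means more RAM inhibition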
S1P4 ag: human S1P4 receptor agonism; 0.35% of 220,000 active; O95977; activation, % at 4.98 µM; S1P4-expressing cell line, agonist reporter assay; in the data active means activation above about 11%
S1P3 antag: S1P3 (human) receptor antagonism. CHO S1P3 NFAT-BLA reporter, FRET fluorescence, antagonist mode. inhibition, % at 4.98 µM. 0.27% of 170,000 active;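 active means inhibition above the plate cutoff, the mean inhibition of test wells on that plate plus 3 SD, cut at about 28% in these data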;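 further: cells challenged with S1P at its EC80 of 0.8 µM; blue over green emission ratio from cleaved BLA substrate after 4 h stimulation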
KCC2 sec1: KCC2 (human) modulation, secondary assay | HEK293-KCC2, thallium flux, FluoZin2 fluorescence; stronger effect = higher value | normalised thallium flux (F/F0 slope) at 10 µM | 15% of 3,700 active | shares compounds with KCC2 mod;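 active means thallium flux slope above the same plate's solvent-only control mean plus 3 SD; inconclusive means the two replicate wells disagree; inactive means no significant difference from solvent-only control wells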
KCC2 bumet counter: bumetanide-insensitive thallium flux in KCC2 cells with ouabain, counter-screen. shares compounds with KCC2 mod. AID 1714. HEK293-KCC2 + bumetanide/ouabain, thallium flux FluoZin2; stronger effect = higher value. 49% of 3,700 active. normalized thallium flux at 10 µM;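 active means thallium entry rate above the same plate's blocked-transporter control wells by more than 3 SD; inconclusive means the two repeat wells disagree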;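 further: raw slope of fluorescence over initial fluorescence between 10 and 20 s after thallium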
KCC2 sec2: KCC2 (human) modulation, second secondary assay | normalized thallium flux at 10 µM | HEK293-KCC2, thallium flux FluoZin2 fluorescence; actives lie on both sides; F/F0 rise rate, 10–20 s post-thallium | shares compounds with KCC2 mod | AID 1715 | 23% of 3,700 active;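 active means thallium flux slope more than 3 SD above or below the plate's solvent-only control mean, mostly below; inconclusive means the two repeat wells disagreed; inactive means no significant shift from solvent-only controls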
HEK counter1: parental HEK flux effect, counter-screen; shares compounds with KCC2 mod; HEK293 parental cells, thallium flux FluoZin2, ouabain; baseline-ratio fluorescence slope, 10–20 s after thallium; thallium flux rate (normalised fluorescence) at 10 µM; 46% of 3,700 active;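 active means thallium flux rate significantly above the same plate's solvent-only control wells, beyond their mean plus 3 SD; inconclusive means the two replicate wells gave conflicting results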
KCC2 retest ouab: modulates human KCC2 on retest with ouabain | 48% of 3,700 active | shares compounds with KCC2 mod | AID 1717 | HEK293-KCC2, thallium flux FluoZin2 fluorescence; bidirectional: low = inhibitor, high = activator | raw Tl+ flux slope (below DMSO = inhibition, above = activation) at 10 µM;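 active means thallium flux slope beyond 3 SD from same-plate DMSO control mean in most replicates, usually higher, sometimes lower; inconclusive means repeat tests gave conflicting results; inactive means no significant difference from controls in most replicates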;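 further: slope of initial-normalized fluorescence between seconds 10 and 20 after thallium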
HEK293 Tl flux2: parental HEK flux effect, counter-screen 2. shares compounds with KCC2 mod. HEK293 parental, thallium flux FluoZin-2 fluorescence slope. thallium flux slope at 10 µM. 33% of 3,700 active. AID 1718;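 active means thallium flux slope above the same plate's solvent-control mean plus 3 SD in both duplicate wells; inconclusive means duplicate wells that disagreed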;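 further: run without ouabain in cells lacking the KCC2 cotransporter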
Hits are given with their value; . = inactive; ? = inconclusive; / = not tested or not shown.

SMILES | ROMK mod | KCC2 mod | S1P4 antag | RAM inhibit | S1P4 ag | S1P3 antag | KCC2 sec1 | KCC2 bumet counter | KCC2 sec2 | HEK counter1 | KCC2 retest ouab | HEK293 Tl flux2
CCn1c(-c2ccc(C(C)(C)C)cc2)n[nH]c1=S | . | 6.8 | . | . | . | . | ? | 0.03 | . | ? | 0.032 | ?
CC(C1CC2CCC1C2)n1c(-c2cccs2)n[nH]c1=S (stereo unspecified) | / | 72 | . | / | . | . | . | 0.082 | 0.042 | 0.034 | 0.041 | 0.032
COc1ccc(NC(=S)NC(=O)c2csnn2)cc1 | / | 138 | . | . | . | . | 0.089 | 0.11 | 0.12 | 0.13 | 0.12 | 0.12
CC(C)COc1nc2ccccc2nc1C(C#N)C(=O)NC1CCCCC1 (stereo unspecified) | . | / | . | . | . | / | . | . | . | . | . | .
S=c1[nH]c2ccc(Cl)cc2s1 | / | 86 | . | / | . | . | 0.043 | 0.098 | 0.085 | 0.087 | 0.087 | 0.058
CC(=O)CCn1c(=O)n(CCC(C)=O)c(=O)n(CCC(C)=O)c1=O | / | . | . | . | . | / | . | ? | . | . | . | ?
CCCN1C(=O)N(c2cccc(C)c2)C(C)(O)CC1(C)C (stereo unspecified) | / | . | . | / | . | . | / | / | / | / | / | /
COc1cccc(NC(=S)N/N=C2\CC3CCC2(C)C3(C)C)c1 (stereo unspecified) | . | 10.9 | . | . | . | . | . | 0.0272 | ? | 0.0244 | 0.031 | 0.0301
O=C(Nc1nc2ccccc2s1)C1CC(=O)N(c2ccc(Br)cc2)C1 (stereo unspecified) | . | / | . | . | . | / | / | / | / | / | / | /
N#C/C(=C/c1ccc(C(=O)O)cc1)C(=O)Nc1ccccc1 | . | . | . | . | . | . | / | / | / | / | / | /
Cc1c(Cl)cccc1Nc1ccccc1C(=O)O | . | 4.6 | . | . | . | . | ? | 0.024 | . | 0.013 | ? | .
O=C1CC(c2ccccc2)=NN1c1nc(-c2ccccc2)cs1 | . | 9.7 | . | . | . | . | 0.013 | 0.039 | . | 0.013 | 0.034 | ?
CCCNC(=O)c1ccccc1NC(=O)c1ccccc1SC | . | . | . | . | . | . | / | / | / | / | / | /
COc1cccc(/C=N/Nc2snc(SC)c2C#N)c1O | . | 31.5 | . | . | . | . | 0.0229 | 0.0822 | . | 0.0392 | 0.0554 | 0.0143
CC(=O)c1cccc(NC(=O)/C(=C\c2cccnc2)NC(=O)c2ccco2)c1 | . | . | . | . | . | . | / | / | / | / | / | /
CCc1ccc(C2C(C(=O)O)c3ccccc3C(=O)N2C)cc1 (stereo unspecified) | . | . | . | . | . | / | / | / | / | / | / | /
CN(C(=O)CSc1ncnc2sc(-c3ccccc3)cc12)C1CCS(=O)(=O)C1 (stereo unspecified) | . | 138 | . | . | . | . | . | 0.11 | 0.11 | 0.11 | 0.1 | 0.11
CSc1nc(C)cc(Oc2ccc(OCCOc3ccccc3)nn2)n1 | / | -5.9 | . | . | . | / | . | . | . | . | 0.016 | .
Cc1ccc2nc(NC(=O)Cn3cc4c(n3)CCCCC4)sc2c1 | / | -2.9 | . | . | . | . | . | ? | . | ? | . | .
CCCc1cc(-c2n[nH]c(=S)n2-c2cccc(C)c2)cs1 | . | 106 | . | . | . | . | 0.022 | 0.2 | . | 0.058 | 0.062 | 0.017
CCc1cc2ccc(OC)cc2nc1SCC(=O)NNC(=O)c1ccco1 | . | 17.3 | . | . | . | . | . | 0.0175 | . | 0.0275 | 0.0252 | 0.014
CC1(C)N(O)CC(c2cccs2)=[N+]1[O-] | . | 2.9 | . | . | . | . | . | . | . | . | . | .
COc1ccc2nc(N=NC3=C(O)CC(C)(C)CC3=O)sc2c1 | / | . | . | . | . | . | / | / | / | / | / | /
N#C/C(=C\c1cccs1)C(=O)Nc1nccs1 | . | 9.99 | . | . | . | . | 0.0123 | 0.0186 | . | 0.013 | ? | 0.0119
Oc1c(Br)cc(C=Nc2ccc3nc(-c4ccccc4)[nH]c3c2)c(O)c1Br | . | -3.48 | . | . | . | . | . | . | . | . | 0.0132 | .
SMILES | ROMK mod | KCC2 mod | S1P4 antag | RAM inhibit | S1P4 ag | S1P3 antag | KCC2 sec1 | KCC2 bumet counter | KCC2 sec2 | HEK counter1 | KCC2 retest ouab | HEK293 Tl flux2
COC(=O)CN1C(C)=Nc2ccc(C)cc2C1c1ccccc1 (stereo unspecified) | . | . | . | . | . | . | / | / | / | / | / | /
Cc1ccccc1NC(=S)NNc1ncc(C(F)(F)F)cc1Cl | . | . | . | . | . | / | / | / | / | / | / | /
CCN(CC)c1ccc(C=C2C(=O)OC3(CCCCC3)OC2=O)cc1 | . | . | . | . | . | . | / | / | / | / | / | /
S=C(NCCc1ccccc1)NC1CCCCCC1 | / | -4.2 | . | . | . | / | 0.0058 | ? | . | . | ? | .
O=C(CN1C(=O)C2C3c4ccccc4C(c4ccccc43)C2C1=O)Nc1cccc(C(=O)O)c1 (stereo unspecified) | . | . | . | . | . | . | / | / | / | / | / | /
O=C(CCCn1ncn2c(cc3occc32)c1=O)N1CCc2ccccc2C1 | . | -2.8 | . | . | . | . | . | . | 0.024 | . | ? | .
Cc1cc(=O)[nH]c(SCC(=O)Nc2ccc(Br)cc2)c1C#N | . | -2.9 | . | . | . | / | . | . | 0.023 | 0.006 | 0.015 | ?
O=C(COc1ccccc1[N+](=O)[O-])NNC(=O)Nc1cccc2ccccc12 | . | . | . | . | . | . | / | / | / | / | / | /
Cc1ccc(S(=O)(=O)Cn2nnnc2C(C(C)C)N2CCN(Cc3ccco3)CC2)cc1 (stereo unspecified) | / | -2.5 | . | . | . | . | . | . | . | . | . | .
CC(C)(C)C(=O)Cn1c(=N)n(Cc2ccccc2Cl)c2ccccc21 | . | / | . | . | . | / | / | / | / | / | / | /
COC(=O)c1ccccc1NC(=S)NC(NC(=O)COc1ccccc1)C(Cl)(Cl)Cl (stereo unspecified) | / | / | . | . | . | / | . | ? | . | ? | 0.025 | .
Cc1nn(-c2ccccc2)c(C)c1/C=C/C(=O)OCC(=O)NC1CCS(=O)(=O)C1 (stereo unspecified) | . | / | . | . | . | . | . | . | . | . | . | .
O=C(c1cc(COc2ccc(F)cc2F)on1)N1CCCC(c2ccccc2)C1 (stereo unspecified) | . | . | . | . | . | . | / | / | / | / | / | /
CC(C)n1c(=S)[nH]c2scc(-c3cccs3)c2c1=O | / | 110 | . | / | . | . | 0.023 | 0.092 | 0.088 | 0.09 | 0.093 | 0.085
